Compound activity: PubChem, National Center for Advancing Translational Sciences (NCATS)
FLuc inh: inhibitors of firefly luciferase; P08659; purified firefly luciferase, luminescence, 8 min; Potency, µM (titrated, usually from 57.1 µM), for inactives: at the top dose activity change, negative = inhibition, most hits filed as inhibitors; 72,000 compounds, 2.2% hits; AID 411; active means well fitted inhibition curve with a large enough effect; inconclusive means small, poorly fitted or top-dose-only effect; further: on the % scale 0 is the no-effect control and ±100 the full control effect; nearly all actives have a fitted effect of over 40% in size
Target sequence (P08659 whole entry, looked up): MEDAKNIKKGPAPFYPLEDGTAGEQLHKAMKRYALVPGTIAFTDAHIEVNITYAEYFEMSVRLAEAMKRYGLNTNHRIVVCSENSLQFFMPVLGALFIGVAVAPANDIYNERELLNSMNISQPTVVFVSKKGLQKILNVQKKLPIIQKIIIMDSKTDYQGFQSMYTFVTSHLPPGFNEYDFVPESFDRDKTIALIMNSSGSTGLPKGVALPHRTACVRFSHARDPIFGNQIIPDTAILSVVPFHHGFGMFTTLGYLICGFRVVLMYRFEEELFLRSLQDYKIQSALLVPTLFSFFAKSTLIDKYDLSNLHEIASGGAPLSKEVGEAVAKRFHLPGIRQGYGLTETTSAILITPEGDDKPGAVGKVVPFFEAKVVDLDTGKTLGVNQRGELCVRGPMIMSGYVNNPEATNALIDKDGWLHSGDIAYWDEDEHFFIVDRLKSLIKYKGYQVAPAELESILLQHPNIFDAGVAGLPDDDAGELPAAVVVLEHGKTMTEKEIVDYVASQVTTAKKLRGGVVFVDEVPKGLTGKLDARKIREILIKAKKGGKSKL
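Luminescence read-out after 8 min at room temperature; enzyme reaction used luciferin plus 10 uM ATP (linear range) in imidazole buffer pH 7.2 with KCl, MgCl2, Tween 20 and BSA. Each sample was run as a titration.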
Bst PK mod: modulators of Bacillus stearothermophilus pyruvate kinase | 51,000 compounds, 1.2% hits | purified pyruvate kinase, luminescence ATP production; ribose 5-phosphate activator present at AC10 | AID 361 | Potency, µM; in the data active means potency below about 11 µM; inconclusive means mostly about 12 µM to 25 µM;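 the screen sought inhibitors and activators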;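 further: scaled between full activation by ribose 5 phosphate and full inhibition by luteolin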
GBA mod: alters purified human glucocerebrosidase activity; P04062; Potency, µM; 48,000 compounds, 1.1% hits; purified enzyme, resorufin glucoside fluorescence (screen aimed at inhibitors), 20 min; in the data active means potency below about 15 µM; inconclusive means mostly about 16 µM to 33 µM;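 further: the screen sought inhibitors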
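Normal human glucocerebrosidase (0.2 nM final) was assayed with resorufin β-D-glucopyranoside (30 uM final) in 50mM citric acid/KH2PO4, 10mM sodium taurocholate, 0.01% tween-20, pH 5.9. Compounds were titrated; fluorescence (Ex 548, Em 600) read after 20 min at RT.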
Numbers without * were called inactive; [ ] = dose if it differs, or a comment. The list is not random: actives were taken first. Their share in the collection is about 3.4%. Potency means the concentration at half of the fitted maximal effect.

What do the screens show for `O=C(Nc1ccc2c(c1)Cc1ccccc1-2)c1ccco1`?
FLuc inh: 10µM*; Bst PK mod: 8.78*; GBA mod: >76.9

Results for c1ccn2c(SCc3ccc4c(c3)OCO4)nnc2c1 ?
FLuc inh: -2.0%; Bst PK mod: >57; GBA mod: >76.9

How did COc1cc([C@H](O)C(=O)O)ccc1O do in these assays?
FLuc inh: 1.6%

How did O=C(Nc1ccc2c(c1)OCCO2)C1CCCN1S(=O)(=O)c1ccc(Cl)cc1 (stereo not drawn) do in these assays?
FLuc inh: 3.7%; Bst PK mod: 11*; GBA mod: >76.9

What do the screens show for `c1ccc2nc(CC[C@@H]3CCCCN3)ccc2c1`?
FLuc inh: -3.6%[11.4 µM]

Results for CNCC[C@H](Oc1ccccc1C)c1ccccc1 ?
FLuc inh: -0.8%

Results for Cc1cc(C(=O)Nc2cccnc2)on1 ?
FLuc inh: 1.0%

How did CC(C)(C[C@@]1(C)NC(=O)NC1=O)OCc1ccccc1 do in these assays?
FLuc inh: 3.5%[11.4 µM]

How did O=C(Nc1ccc(Br)c(Cl)c1)c1ccco1 do in these assays?
FLuc inh: -14.2%; GBA mod: >76.9

How did O=C(c1csnn1)N1CCC[C@@]2(CCN(Cc3ccccc3)C2)C1 do in these assays?
FLuc inh: 0.6%[11.4 µM]

How did O=C(Nc1ccc(Br)c2cccnc12)c1ccc(Cn2cc(Cl)cn2)o1 do in these assays?
FLuc inh: 0.1%; Bst PK mod: >57; GBA mod: 9.25*

What do the screens show for `CCOc1ccc(OCC)c2sc(C)nc12`?
FLuc inh: 0.6%; Bst PK mod: 3.4*; GBA mod: >76.9

What do the screens show for `COc1ccc2[nH]c(C(=O)c3ccccc3)cc2c1`?
FLuc inh: 2.0%

Results for CCOC(=O)N1CCN(C(=O)c2ccc3nc(N4CCCCC4)sc3c2)CC1 ?
FLuc inh: -3.6%; Bst PK mod: >57; GBA mod: >76.9

What do the screens show for `O=C(CCn1cnc2ccccc2c1=O)Nc1ccc2c(c1)OCCO2`?
FLuc inh: -2.0%; Bst PK mod: >57

Results for C[C@H]1CN(S(=O)(=O)c2cccc3cnccc23)CCN1 ?
FLuc inh: -1.5%

What do the screens show for `O=C(O)[C@H](CCc1ccccc1)N1C(=O)c2ccccc2C1=O`?
FLuc inh: 2.7%[11.4 µM]

How did N#Cc1cccc(-n2nnnc2-c2ccc3c(c2)OCO3)c1 do in these assays?
FLuc inh: -6.4%; Bst PK mod: >57; GBA mod: >76.9

How did COc1ccc(-c2ccc(-c3noc(C)n3)c(OC)n2)cc1 do in these assays?
FLuc inh: -6.1%; Bst PK mod: >57; GBA mod: >76.9

Results for Cc1ccc(C=Nc2ccc(N(C)C)cc2)o1 ?
FLuc inh: 3.16µM*

What do the screens show for `CCOc1ccc(S(=O)(=O)N2CCc3ccccc3C2)cc1`?
FLuc inh: -0.8%; Bst PK mod: >57; GBA mod: >76.9

How did COc1ncc2nc(C)c(=O)n(CCC#N)c2n1 do in these assays?
FLuc inh: -0.3%[11.4 µM]

What do the screens show for `COCCn1c(COC)nc2ccccc21`?
FLuc inh: 3.5%; Bst PK mod: >57; GBA mod: >76.9

How did CCSc1nnc(NC(=O)c2cccs2)s1 do in these assays?
FLuc inh: -1.7%

How did O=C(O)[C@H](Cc1ccccc1)N1Cc2ccccc2C1=O do in these assays?
FLuc inh: 1.5%

How did CN1CCN(c2ncnc3ccc(-c4cccc(NS(C)(=O)=O)c4)cc23)CC1 do in these assays?
FLuc inh: -1.6%[2.29 µM]

How did CCOCC(=O)Nc1nc2ccc(C)cc2s1 do in these assays?
FLuc inh: 25.1µM*; GBA mod: >76.9

How did COc1cccc(-n2nnc3c(=O)n(Cc4c(F)cccc4Cl)cnc32)c1 do in these assays?
FLuc inh: 3.4%; GBA mod: >76.9

How did CCNc1ncc2nc(-c3cccs3)c(=O)n(Cc3ccc(F)cc3)c2n1 do in these assays?
FLuc inh: -0.4%[11.4 µM]

What do the screens show for `Cc1cc(C(=O)Nc2nc3ccc(S(C)(=O)=O)cc3s2)c(C)o1`?
FLuc inh: 2µM*; GBA mod: >76.9

Results for Cc1ccc2c(c1)C(=O)[C@@]1(O)CCN(c3ccccc3)C1=N2 ?
FLuc inh: 12.6µM*

Results for COc1cccc(NS(=O)(=O)c2ccc(Br)s2)c1 ?
FLuc inh: -2.5%; Bst PK mod: >57; GBA mod: 14.3*

Results for NC(=O)c1ccccc1NC(=O)CS(=O)(=O)Cc1ccccc1 ?
FLuc inh: 0.4%; Bst PK mod: 2.95*; GBA mod: >76.9

What do the screens show for `COc1ccc(C(=O)Nc2ccc(OC)c(OC)c2)cc1`?
FLuc inh: 25.1µM*; Bst PK mod: inactive; GBA mod: >76.9
